Assay results taken from PubChem BioAssay (NCATS).
Inconclusive results are not listed. A call without a number means that no potency is given here. A number with no mark means an inactive call. The source made the active and inactive calls. The call rests on the fitted dose curve; in most records, active means well fitted curve in the direction sought with a large enough effect; inconclusive means small, poorly fitted or top-dose-only effect, or another doubt; inactive means no such curve, though single readings can be large; an effect the other way counts as inactive or inconclusive.

What was measured:
[1] = Quantitative highthroughput screen to assess conditional lethalithy of NOMO1 cells grown in RPMI1640 with untreated serum (RPMI+s) (AID 1963876); conditions: NOMO1 AML cells in RPMI+serum, CellTiter-Glo viability, 48 h; series mostly up to 45.8 µM; further: nearly all actives have a fitted effect of over 35% in size; further: potency means the concentration at half of the fitted maximal effect
In short: (§1)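 Each medium arm—HPLM with 10% dialyzed FBS, or RPMI1640 with 5 mM glucose and 10% untreated or dialyzed FBS—was screened against an 11-point, 3-fold compound titration for 48 h at 37 °C, with CellTiter-Glo luminescence as endpoint.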

[2] = Quantitative highthroughput screen to assess conditional lethalithy of NOMO1 cells grown in RPMI1640 with dialyzed fetal bovine serum (RPMI+ds) (AID 1963877); conditions: NOMO1 in RPMI+dialyzed FBS viability, ATP luminescence, 48 h; series mostly up to 45.8 µM; further: nearly all actives have a fitted effect of over 30% in size; further: potency means the concentration at half of the fitted maximal effect
In short: as §1

[3] = Quantitative highthroughput screen to assess conditional lethalithy of NOMO1 cells grown in Human Plasma-Like Medium with dialyzed fetal bovine serum (HPLM+ds) (AID 1963878); conditions: NOMO1 AML cells in HPLM+ds, CellTiter-Glo viability, 48 h; series mostly up to 45.8 µM; further: nearly all actives have a fitted effect of over 35% in size; further: potency means the concentration at half of the fitted maximal effect
In short: as §1

[4] = Quantitative highthroughput screen to assess conditional lethalithy of P12 Ichikawa cells grown in RPMI1640 with dialyzed fetal bovine serum (RPMI+ds) (AID 1963880); conditions: ATP luminescence, 48 h; Potency: P12-Ichikawa viability; series mostly up to 45.8 µM; further: nearly all actives have a fitted effect of over 35% in size; further: potency means the concentration at half of the fitted maximal effect
In short: as §1

[5] = Quantitative highthroughput screen to assess conditional lethalithy of P12 Ichikawa cells grown in RPMI1640 with untreated serum (RPMI+s) (AID 1963881); conditions: ATP luminescence, 48 h; Potency: viability; series mostly up to 45.8 µM; further: nearly all actives have a fitted effect of over 35% in size; further: potency means the concentration at half of the fitted maximal effect
In short: as §1

[6] = Quantitative highthroughput screen to assess conditional lethalithy of SEM cells grown in Human Plasma-Like Medium with dialyzed fetal bovine serum (HPLM+ds) (AID 1963882); conditions: SEM B-ALL cells in HPLM+ds, CellTiter-Glo viability, 48 h; series mostly up to 45.8 µM; further: nearly all actives have a fitted effect of over 35% in size
In short: as §1

[7] = Quantitative highthroughput screen to assess conditional lethalithy of SEM cells grown in RPMI1640 with dialyzed fetal bovine serum (RPMI+ds) (AID 1963884); conditions: SEM B-ALL cells, RPMI+dialyzed FBS, CellTiter-Glo viability, 48 h; series mostly up to 45.8 µM; further: nearly all actives have a fitted effect of over 35% in size
In short: as §1

[8] = Quantitative highthroughput screen to assess conditional lethalithy of P12 Ichikawa cells grown in Human Plasma-Like Medium with dialyzed fetal bovine serum (HPLM+ds) (AID 1963879); conditions: ATP luminescence, 48 h; Potency: viability; series mostly up to 45.8 µM; further: nearly all actives have a fitted effect of over 35% in size; further: potency means the concentration at half of the fitted maximal effect
In short: as §1

[9] = Cellular viability qHTS for adrenocortical cancer (ACC) cell line SW-13 (AID 1963989); conditions: SW-13 ACC cells viability, CellTiter-Glo, 48 h; activity (max response): stronger effect = lower value;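 further: cells grown in serum-free medium with ITS supplement; nearly all actives have a fitted effect of over 65% in size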
In short: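 Viability was read as CellTiter-Glo luminescence after 48 h compound treatment (up to 46 uM final) of SW-13 cells grown serum-free; titration curves were fit with a four-parameter logistic model to give IC50 and efficacy.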

[10] = Cellular viability qHTS for adrenocortical cancer (ACC) cell line NCI-H295R (AID 1963990); conditions: CellTiter-Glo ATP luminescence, 48 h; series mostly up to 46.1 µM; further: nearly all actives have a fitted effect of over 60% in size
In short: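 CellTiter-Glo ATP luminescence, read 48 h after compound addition, measured viability of NCI-H295R adrenocortical cells grown serum-free with ITS. Final concentrations spanned up to 46 uM. Data normalized to DMSO and doxorubicin, fitted for IC50 and maximal response.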

[11] = Quantitative highthroughput screen to assess conditional lethalithy of SEM cells grown in RPMI1640 with unreated serum (RPMI+s) (AID 1963883); conditions: SEM B-ALL cells, CellTiter-Glo viability, 48 h; series mostly up to 45.8 µM; further: nearly all actives have a fitted effect of over 35% in size
In short: as §1

SMILES | Potency [1] | Potency [2] | Potency [3] | Potency [4] | Potency [5] | Potency [6] | Potency [7] | Potency [8] | activity (max response) [9] [%] | Potency [10] | Potency [11]
O=C1NC(=O)C(=Cc2ccc3c(c2)OC(F)(F)O3)S1 | inactive | inactive | inactive | inactive | inactive | inactive | inactive |  |  |  | 
O=c1n(CCCN2CCN(c3cccc(Cl)c3)CC2)nc2ccccn12 | inactive | inactive | inactive |  | inactive |  | inactive | inactive | -1.77 | inactive | 
CCCCCCCN(CC)CCCC(O)c1ccc(NS(C)(=O)=O)cc1 (stereo unspecified) | inactive | inactive | inactive |  |  |  |  | 13.2 µM (active) | -11.3 | inactive | 
CC(C)(C)OC(=O)N[C@H]1CCCCCC=C[C@@H]2C[C@@]2(C(=O)NS(=O)(=O)C2CC2)NC(=O)[C@@H]2C[C@@H](OC(=O)N3Cc4cccc(F)c4C3)CN2C1=O | inactive | inactive | inactive | inactive | inactive | inactive | inactive |  | 8.79 | inactive | inactive
C=C1C(=CC=C2CCC[C@]3(C)[C@@H]([C@H](C)C=C[C@H](C)C(C)C)CC[C@@H]23)C[C@@H](O)C[C@@H]1O | 16.6 µM (active) | 20.9 µM (active) | 8.33 µM (active) | 14.8 µM (active) | 9.35 µM (active) |  |  |  | -0.683 | inactive | 
COc1ccc(CC2=NN3C([C@@H](CCc4ccccc4)[C@@H](C)O)=NC(C)C3C(=O)N2)cc1OC (stereo partly specified) | inactive | inactive | inactive | inactive | inactive | inactive | inactive |  | 3.98 | inactive | inactive
COc1ccc(CCC(=O)Nc2nc3ccc(Cl)cc3s2)cc1OC | inactive | inactive | inactive | inactive | inactive | inactive |  |  | -11.7 |  | inactive
